Compound activity: PubChem, National Center for Advancing Translational Sciences (NCATS)
This excerpt belongs to a sample that is enriched for hits.
HT1080 IDH1KD tx = qHTS for induction of synthetic lethality in tumor cells producing 2HG: qHTS for the HT-1080-IDH1KD cell line | HT-1080 IDH1 knockdown viability, ATP luminescence, 48 h | 2% of 360,000 active | Potency, µM (highest dose often 46.1 µM), inactives show top-dose activity, negative = toxicity, actives largely listed as cytotoxic;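 further: potency means the concentration at half of the fitted maximal effect; 0% = DMSO wells and -100% = cell-free medium wells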
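CellTiter-Glo luminescence after 48 h compound exposure at 37 degrees C of IDH1-knockdown HT-1080 cells in 5% FBS RPMI. %Activity scaled between DMSO wells and cell-free media wells, with curves fitted and assigned curve classes.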
DT40 TDP1 no CPT = qHTS for Inhibitors of human tyrosyl-DNA phosphodiesterase 1 (TDP1): qHTS in cells in absence of CPT; 15% of 420,000 active; Potency, µM (titrated, usually from 46.2 µM), for inactives: at the highest dose activity change, negative = growth inhibition, actives largely listed as inhibitors; AID 686978, 2013; DT40 Tdp1-/- hTDP1 cells, no CPT, ATP luminescence, 48 h; further: potency means the concentration at half of the fitted maximal effect; nearly all actives have a fitted effect of over 55% in size
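Camptothecin absent (DMSO only). Human TDP1-complemented DT40 knockout cells, 400 cells/well, 37 °C for minimum 48 hr; ATP measured via CellTiter-Glo, 30 min dark incubation, luminescence.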
TDP1 cell CPT = qHTS for Inhibitors of human tyrosyl-DNA phosphodiesterase 1 (TDP1): qHTS in cells in presence of CPT; Potency, µM (doses to about 46.2 µM), without a hit: at the top dose activity change, negative = growth inhibition, most hits filed as inhibitors; 12% of 420,000 active; chicken DT40 Tdp1-/-;hTDP1 cells + 20 nM CPT, ATP luminescence, 48 h; further: potency means the concentration at half of the fitted maximal effect; nearly all actives have a fitted effect of over 55% in size
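Chicken DT40 Tdp1-/- cells complemented with human TDP1, 400 cells/well, exposed to compounds plus 20 nM camptothecin for at least 48 h at 37 C; viability read as ATP content by CellTiter-Glo luminescence.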
12-LOX inh = Primary qHTS assay for inhibitors of human arachidonate 12S-lipoxygenase (ALOX12): Round 2; purified 12hLO, xylenol orange hydroperoxide absorbance; 1.1% of 580,000 active; Polyunsaturated fatty acid lipoxygenase ALOX12 (Homo sapiens), P18054; Potency, µM (top dose mostly 108 µM), without a hit: top-dose activity change, negative = inhibition, hits mostly inhibitors; further: potency means the concentration at half of the fitted maximal effect
Target sequence (P18054 whole entry, looked up): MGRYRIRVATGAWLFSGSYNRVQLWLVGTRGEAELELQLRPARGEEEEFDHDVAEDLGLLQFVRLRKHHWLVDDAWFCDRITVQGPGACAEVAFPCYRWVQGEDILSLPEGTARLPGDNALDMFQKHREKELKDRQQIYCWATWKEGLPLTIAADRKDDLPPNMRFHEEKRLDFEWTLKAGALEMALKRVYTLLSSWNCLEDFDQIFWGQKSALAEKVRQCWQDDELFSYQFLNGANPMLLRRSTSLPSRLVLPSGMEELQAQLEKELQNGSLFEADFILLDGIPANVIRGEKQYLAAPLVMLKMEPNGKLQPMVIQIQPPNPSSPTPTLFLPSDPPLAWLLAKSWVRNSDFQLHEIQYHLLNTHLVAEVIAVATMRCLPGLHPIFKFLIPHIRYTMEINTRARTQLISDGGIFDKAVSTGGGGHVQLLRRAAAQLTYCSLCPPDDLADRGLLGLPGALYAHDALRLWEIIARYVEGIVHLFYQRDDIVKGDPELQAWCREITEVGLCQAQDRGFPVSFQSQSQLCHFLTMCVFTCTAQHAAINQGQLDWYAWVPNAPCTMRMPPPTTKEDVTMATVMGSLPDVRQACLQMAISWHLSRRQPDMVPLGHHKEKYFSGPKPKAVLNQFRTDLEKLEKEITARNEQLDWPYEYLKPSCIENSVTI
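Hydroperoxide product was detected by ferrous iron/xylenol orange as the 573 to 405 nm absorbance ratio. Arachidonic acid at 40 uM (final) was turned over for 30 min at room temperature by 150 nM human 12hLO, pH 7.0 Hepes buffer, after 15 min compound preincubation.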
HT1080NT lethal = qHTS for induction of synthetic lethality in tumor cells producing 2HG: qHTS for the HT-1080-NT fibrosarcoma cell line. AID 686970, 2013. HT-1080-NT fibrosarcoma viability, CellTiter-Glo ATP luminescence, 48 h. Potency, µM (series often up to 46.1 µM), for inactives: at the top dose activity, negative = less viability, actives largely listed as cytotoxic. 1.6% of 360,000 active;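 further: NT is the 2HG producing partner of a matched IDH1 knockdown line; potency means the concentration at half of the fitted maximal effect; 0% = DMSO-treated cells and -100% = media-only wells without cells; nearly all actives have a fitted effect of over 55% in size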
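Viability of the 2HG-overproducing fibrosarcoma line after 48 hours of compound exposure at 37 degrees C was determined by luminescence with CellTiter-Glo, and concentration-effect curves were then fitted and categorized.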
IL-1B inflam inh = qHTS for Inhibitors of Inflammasome Signaling: IL-1-beta AlphaLISA Primary Screen; THP-1 LPS/ATP IL-1B secretion, AlphaLISA, 16 h; active compounds read low; activity change, % at 57.5 µM; 4.7% of 360,000 active; AID 743279, 2014; in the data active means activity change below about -50%; inconclusive means mostly about -30% to -49%
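Secreted IL-1B measured by AlphaLISA bead assay after 16 h compound exposure of THP-1 cells; compounds (final up to 57.5 uM) added 1 h before LPS (250 ng/mL) and ATP (1.25 mM) stimulation; lower signal means less secretion.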
Numbers without * were called inactive; i = inactive; ? = inconclusive; . = not tested or not shown; [ ] = another dose, or the depositor's remark. Unless noted, the call rests on the fitted dose curve; in most records, active means well fitted curve in the direction sought with a large enough effect; inconclusive means small, poorly fitted or top-dose-only effect, or another doubt; inactive means no such curve, though single readings can be large; an effect the other way counts as inactive or inconclusive. Unless noted, on the % scale 0 is the no-effect control and ±100 the full control effect.

SMILES	HT1080 IDH1KD tx	DT40 TDP1 no CPT	TDP1 cell CPT	12-LOX inh	HT1080NT lethal	IL-1B inflam inh
COc1ccc2cnn(CC(=O)NC3CCCc4c3[nH]c3ccccc43)c(=O)c2c1OC (stereo unspecified)	.	.	.	40µM*	.	.
Cc1sc(NC(=O)c2ccc(C(C)C)cc2)c(C#N)c1C	.	.	.	2%	.	.
O=C(/C=C/c1ccc(F)cc1)Nc1cccc(S(=O)(=O)N2CCOCC2)c1	-27%	?	?	-1%	-15%	-58*
CCOC(=O)N1CCN(CC(=O)Nc2oc3ccccc3c(=O)c2-c2ccccc2)CC1	.	.	.	3%	.	.
COc1ccc(NC(=O)N2C[C@@H](F)C[C@H]2C(=O)N2CCCCC2)c(OC)c1	.	.	.	17%	.	.
CCOc1ccc(CNS(=O)(=O)c2ccc3[nH]c4c(c3c2)CCCC4)cc1OC	.	23µM*	?	?	.	.
Cc1ccc2nc3c(cc2c1)c(C)nn3-c1ccccc1	-10%	-19%	0%	-2%	-2%	0
CN(C)CCCCCCNc1cc(N2CCN(C)CC2)ncn1	.	0%	-9%	.	.	.
Cc1cccc(C(=O)N2CCc3cc(CNS(=O)(=O)c4ccc(F)c(Cl)c4)ccc32)c1	.	1.2µM*	1.6µM*	0%	.	.
N#Cc1ccc(Oc2cccc3cccnc23)c([N+](=O)[O-])c1	0%	?	4%	28%	2%	-8
Cc1cc(C(=O)NC2CCCC2)c2c(C3CCNC3)noc2n1 (stereo unspecified)	.	.	.	5%[6.33 µM]	.	.
O=C(Nc1ccc(CN2CCS(=O)(=O)CC2)cc1)c1ccc(F)cc1	18%	4%	0%	0%	3%	-2
COCCNC(=S)N/N=C(\C)c1ccc(C)c([N+](=O)[O-])c1	-2%	1.5µM*	1.3µM*	?	7%	-65*
Cc1[nH]c2ccccc2c1NC(=O)CN1CCN(c2cccc(C(F)(F)F)c2)CC1	?	?	?	364%	18µM*	8
COc1ccc(CN(Cc2ccco2)C(=O)COc2ccc(Cl)cc2C)cc1	.	21µM*	?	-18%	.	.
CCN1CCN(Cc2cc(=O)oc3ccc(O)cc23)CC1	.	.	.	-9%	.	.
CCc1cnc2c(c1SCC(=O)c1ccc(Cl)cc1)c(=O)n(C)c(=O)n2C	.	21µM*	13µM*	-12%	.	.
Cc1cc(C)c(CNC(=O)c2cc(-c3ccccc3C)cc3c2OCCN3C)c(=O)[nH]1	.	.	.	112µM*	.	.
CCOC(=O)C1CCN(c2cc(C)nc3c(-c4ccccc4OC)c(C)nn23)CC1	.	18µM*	18µM*	1%	.	.
COc1ccc(/C=C/C(=O)c2ccncc2)c2ccccc12	?	16µM*	23µM*	?	?	-29
CNc1oc(-c2ccccc2F)nc1S(=O)(=O)c1ccc2c(c1)OCCO2	.	.	.	-14%	.	.
Cc1ccc(NC(=O)C2CC(=O)N(C(C)C)C2)cc1Cl (stereo unspecified)	0%	2%	-29%	-2%	1%	0
Cc1ccc(Sc2ncnc3onc(C)c23)cc1	-25%	21µM*	?	0%	-9%	-16
